Source: PubChem BioAssay (several laboratories)
BoNT-F LC inh: BoNT/F light chain protease inhibitors, primary screen, biochemical, flow cytometry, MLPCN library. Botulinum neurotoxin type F light chain protease (Clostridium botulinum). Multiplex microsphere protease cleavage assay. inhibition, % at 10 µM. 0.22% of 360,000 active. AID 588497, 2011; in the data active = inhibition above about 35%, passing the limit was not always enough; inconclusive = no clear call, values can overlap the other calls
Anthrax LF inh2: Bacillus anthracis LF protease inhibitors, primary screen, biochemical, multiplex microsphere, MLPCN library. inhibition, % at 10 µM. 0.12% of 360,000 active. Lethal factor (Bacillus anthracis), P15917. multiplex microsphere protease cleavage assay
Target sequence (P15917 whole entry, looked up): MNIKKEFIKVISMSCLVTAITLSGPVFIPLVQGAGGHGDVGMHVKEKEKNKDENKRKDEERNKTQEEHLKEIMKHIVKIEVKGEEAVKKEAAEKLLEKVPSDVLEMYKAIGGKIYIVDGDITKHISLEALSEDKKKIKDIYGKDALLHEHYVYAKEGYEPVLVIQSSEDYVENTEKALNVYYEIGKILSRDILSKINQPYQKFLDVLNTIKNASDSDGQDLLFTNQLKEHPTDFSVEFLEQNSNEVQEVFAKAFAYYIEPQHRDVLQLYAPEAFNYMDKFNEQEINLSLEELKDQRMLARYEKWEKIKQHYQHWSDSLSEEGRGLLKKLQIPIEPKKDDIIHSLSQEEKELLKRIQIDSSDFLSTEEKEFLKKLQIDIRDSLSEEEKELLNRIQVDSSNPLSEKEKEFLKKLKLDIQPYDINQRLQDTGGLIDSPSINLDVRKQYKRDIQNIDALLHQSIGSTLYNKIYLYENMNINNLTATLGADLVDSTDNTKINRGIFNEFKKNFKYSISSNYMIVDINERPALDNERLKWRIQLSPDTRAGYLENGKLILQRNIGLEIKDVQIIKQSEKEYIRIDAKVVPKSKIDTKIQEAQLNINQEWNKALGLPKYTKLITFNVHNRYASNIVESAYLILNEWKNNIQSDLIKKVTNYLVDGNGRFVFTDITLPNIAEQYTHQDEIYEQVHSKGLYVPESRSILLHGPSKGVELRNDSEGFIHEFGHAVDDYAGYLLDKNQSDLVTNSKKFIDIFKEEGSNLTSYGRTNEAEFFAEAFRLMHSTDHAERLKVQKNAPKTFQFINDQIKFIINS
Autofluor counter: flagged as autofluorescent in microsphere protease counterscreen; 3.1% of 360,000 active; compound autofluorescence counterscreen, microsphere flow cytometry; stronger effect = higher value; fluorescence intensity (test concentration not listed); in the data active = fluorescence intensity above about 16000; inconclusive = no clear call, values can overlap the other calls
TcdB GH inh: TcdB glycohydrolase inhibitors, primary screen, biochemical, single point, plate reader; Toxin B (Clostridioides difficile), P18177; TcdB glycohydrolase enzymatic assay; inhibition, % at 9.99 µM; 0.24% of 350,000 active; AID 652162, 2013; in the data active = inhibition above about 10%
BoNT-A LC inh2: BoNT/A light chain protease inhibitors, primary screen, biochemical, flow cytometry, MLPCN library; multiplex microsphere protease substrate cleavage; inhibition, % at 10 µM; 0.17% of 360,000 active
Of the large screens only hits and unclear results are named; the others gave an inactive call. Shown is part of a subset that was picked to be rich in hits. Rule as the data show it, unless noted: active = inhibition above about 30%; inconclusive = no clear call, values can overlap the other calls; inactive = below that.

CC1CCC/C(=C\Nc2ccc3c(c2)OCO3)C1=O (stereo unspecified)	Autofluor counter 22454
COC(=O)[C@@H](NC(=O)Nc1cccc(OC)c1)C(C)C	Autofluor counter 21593 (no result: TcdB GH inh)
CC(C)(C)[S@@](=O)N1Cc2cc(C(=O)N3CCCCC3)nc(-c3cccc(Br)c3)c2[C@H]1CCO	none (no result: BoNT-F LC inh, Anthrax LF inh2, Autofluor counter, BoNT-A LC inh2)
CC(C)NC(=O)Nc1ccc2c(c1)C(=O)N([C@H](C)CO)C[C@@H](C)[C@H](CN(C)C(=O)c1ccccc1)OCCCC[C@H](C)O2	none (no result: BoNT-F LC inh, Anthrax LF inh2, Autofluor counter, BoNT-A LC inh2)
CCOC(=O)N1CCC(Nc2c(NCCN3CCN(Cc4ccccc4)CC3)c(=O)c2=O)CC1	Autofluor counter 21681
Clc1ccc(C[n+]2csc3ccccc32)cc1	none
O=C1CCC(=O)N1OCCCOc1ccccc1	Autofluor counter 17200 (no result: TcdB GH inh)
COc1ccc(Cn2cnc3c([N+](=O)[O-])c(C)c(C)cc32)cc1	Autofluor counter 25028 (no result: TcdB GH inh)
COc1ccc2c3c(n(C)c2c1)[C@H](CO)N(C(=O)Cc1ccccn1)CC31CN(CC2CCOCC2)C1	none (no result: BoNT-F LC inh, Anthrax LF inh2, Autofluor counter, BoNT-A LC inh2)
Cc1cccc(NC(=S)NCc2ccccc2Cl)c1C	BoNT-F LC inh 37
CC(C)Sc1nnc([C@@H](N)Cc2ccccc2)o1	Autofluor counter 16323 (no result: TcdB GH inh)
Cc1ccc(S(=O)(=O)N(Cc2ccccc2)c2ccccc2C(=O)Nc2ccccc2C(=O)NCc2ccco2)cc1	none
CN1C[C@H](O)COC[C@@H]2O[C@@H](CC(=O)N3CCN(c4ccccc4)CC3)CC[C@H]21	none (no result: BoNT-F LC inh, Anthrax LF inh2, Autofluor counter, BoNT-A LC inh2)
COc1ccc(CC(=O)N/N=C/c2cccs2)cc1OC	BoNT-F LC inh 49
Cc1nnc2n(c1=O)C(CS(=O)(=O)c1ccccc1)CS2 (stereo unspecified)	Autofluor counter 21322, BoNT-A LC inh2 inconclusive (no result: TcdB GH inh)
CCOC(=O)C1=C(c2ccccc2)N=c2s/c(=C\c3ccc(O)cc3)c(=O)n2C1c1cccs1 (stereo unspecified)	none
CCOC(=O)C1CCCCN1C(=O)CCc1c(C)nc2cc(-c3ccccc3)nn2c1C (stereo unspecified)	none
CCC(=O)Nc1ccc2c(c1)OC[C@H](C)N(Cc1ccccc1C(=O)O)C[C@H](C)[C@@H](OC)CN(C)C2=O	none (no result: BoNT-F LC inh, Anthrax LF inh2, Autofluor counter, BoNT-A LC inh2)
O=C(NC1CCCCC1)C(c1ccc(F)cc1)N(Cc1ccco1)C(=O)Cn1nnc2ccccc21 (stereo unspecified)	Autofluor counter 18842 (no result: TcdB GH inh)
CSc1nnc(-c2cccn(Cc3ccccc3)c2=O)o1	none
Cc1ccc(S(=O)(=O)Nc2ccc3c(c2)C(=O)N([C@H](C)CO)C[C@H](C)[C@H](CN(C)Cc2ccc(C(=O)O)cc2)OCCCC[C@H](C)O3)cc1	none (no result: BoNT-F LC inh, Anthrax LF inh2, Autofluor counter, BoNT-A LC inh2)
COc1cc(OC)cc(-c2nc3ccccc3s2)c1	Autofluor counter 23472 (no result: TcdB GH inh)
Cc1csc(C)[n+]1CC(=O)c1ccccc1	BoNT-F LC inh 48
CCOC(=O)N1CCN(C(=O)c2ccc(CS(=O)(=O)c3ccccc3OC)o2)CC1	Autofluor counter 20166, BoNT-A LC inh2 inconclusive
Fc1ccc(-c2nc3ccc(Br)cn3c2Cc2ccccc2)cc1	TcdB GH inh 13
CCOc1ccc(C(=S)N2CCOCC2)cc1OCC	Autofluor counter 23260
CC1CCN(C(=O)CSc2ccc(-c3ccc(F)cc3)nn2)CC1	Autofluor counter 23070
CO[C@H]1CN(C)C(=O)c2cc(NC(=O)C3CCCC3)ccc2OC[C@H](C)N(C(=O)CC2CC2)C[C@H]1C	none (no result: BoNT-F LC inh, Anthrax LF inh2, Autofluor counter, BoNT-A LC inh2)
O=C(COc1ccc(C(=S)N2CCOCC2)cc1)N1CCOCC1	none
Cc1ccccc1NC(=S)NNC(=O)c1ccoc1C	Autofluor counter 24040
CO[C@H](CN(C)S(=O)(=O)c1ccc(F)cc1)[C@@H](C)CN([C@H](C)CO)S(=O)(=O)c1cccc(Cl)c1	none (no result: BoNT-F LC inh, Anthrax LF inh2, Autofluor counter, BoNT-A LC inh2)
Cc1ccc(C)c2[nH]c(=O)c(CN(Cc3ccco3)S(=O)(=O)c3ccc4c(c3)OCCO4)cc12	Autofluor counter 22529 (no result: TcdB GH inh)
O=C(C[C@H]1CC[C@H]2[C@@H](COC[C@@H](O)CN2Cc2ccncc2)O1)NCc1ccccc1Cl	none (no result: BoNT-F LC inh, Anthrax LF inh2, Autofluor counter, BoNT-A LC inh2)
COC(=O)C[C@@H]1CC[C@@H]2[C@@H](COc3ccc(NC(=O)c4cnccn4)cc3C(=O)N2C)O1	none (no result: BoNT-F LC inh, Anthrax LF inh2, Autofluor counter, BoNT-A LC inh2)
COc1cccc(-c2ccc3c(c2)[C@H]2[C@H](CCN2S(=O)(=O)c2cccc(OC)c2)[C@H](CO)N3)c1	none (no result: BoNT-F LC inh, Anthrax LF inh2, Autofluor counter, BoNT-A LC inh2)
COc1ccc2c3c(n(C)c2c1)[C@H](CO)N(S(C)(=O)=O)CC31CCN(C(=O)C2CCC2)CC1	none (no result: BoNT-F LC inh, Anthrax LF inh2, Autofluor counter, BoNT-A LC inh2)
Nc1c(S(=O)(=O)c2cccc(Cl)c2)c2nc3ccccc3nc2n1CCN1CCOCC1	Autofluor counter 16491 (no result: TcdB GH inh)
CCCn1c(=O)[nH]c2ccccc21	none (no result: TcdB GH inh)
Cn1c(=O)cc(SCC(=O)N2CCC3(CC2)OCCO3)c2ccccc21	none (no result: TcdB GH inh)
O=C1CN(C(=O)c2ccccc2Cl)c2ccccc2N1	BoNT-F LC inh 44
Cc1nc2ccccc2cc1C(=O)N/N=C/c1ccco1	none
Cn1c(-c2ccccc2)n[nH]c1=S	none
Cc1cc(N/C(=N\S(=O)(=O)c2ccc(F)cc2F)c2ccccc2)no1	Autofluor counter 17822 (no result: TcdB GH inh)
O=C(Nc1ccc(CN2CCOCC2)cc1)c1ccc(Cl)cc1	none
O=C(NCc1ccccc1)c1cccc(COc2cccc(Cl)c2)c1	none (no result: TcdB GH inh)
O=C(CSc1ccc2nnc(-c3ccc(F)cc3)n2n1)N1CCOCC1	TcdB GH inh 24
Cn1cccc1C(=O)OCC(=O)c1c[nH]c2ccccc12	none
Cc1ccccc1OC1C(=O)N(Cc2ccc3c(c2)OCO3)C1c1sccc1C (stereo unspecified)	Autofluor counter 22460, BoNT-A LC inh2 inconclusive (no result: TcdB GH inh)
CC(C)CC(=O)NC(Nc1ccccc1F)C(Cl)(Cl)Cl (stereo unspecified)	none (no result: TcdB GH inh)
Cc1cc(C(=O)Nc2sc(C)c(C)c2C#N)c(C)o1	Autofluor counter 16457, BoNT-A LC inh2 inconclusive (no result: TcdB GH inh)
Cc1ccccc1Cn1cnc2c([N+](=O)[O-])c(C)c(C)cc21	Autofluor counter 21365 (no result: TcdB GH inh)
